# Bioassay records: PubChem, National Center for Advancing Translational Sciences (NCATS)
# A selection: hits, their analogues and other compounds. The true share with any hit is near 12%.
# Sfp inh: qHTS Assay for Inhibitors of Bacillus subtilis Sfp phosphopantetheinyl transferase (PPTase). Biochemical Sfp PPTase activity, qHTS. 310,000 tested, 3.5% active. Potency, µM, inactives show largest response in the series, negative = inhibition, hits mostly inhibitors. 4'-phosphopantetheinyl transferase ffp (Bacillus subtilis), Q9F4F7. AID 1490, 2009;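 note: the enzyme is Sfp with the accession as filed and its product quenches rhodamine fluorescence; 0% = enzyme reaction without inhibitor and -100% = no enzyme wells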
#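 Step 1, compound plus 15 nM Sfp-PPTase, 15 min, room temperature. Step 2, add rhodamine-CoA (5 uM) and BHQ-2-YbbR (12.5 uM). Step 3, read 525/598 nm fluorescence at 0 and 30 min.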
# G9a inh: qHTS Assay for Inhibitors of Histone Lysine Methyltransferase G9a; G9a H3K9 monomethylation, AlphaScreen, 2 h; Potency, µM (doses to about 102 µM), for inactives: top-dose activity, negative = inhibition, usual class: inhibitors; 350,000 tested, 8.8% active; AID 504332, 2011; note: % is set by controls: 0 for no effect and ±100 for the full control effect; nearly all actives have a fitted effect of over 75% in size
#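 Signal arises when biotinylated H3K9 peptide, once monomethylated, bridges streptavidin donor and antibody-captured acceptor beads. Enzyme at 20 nM was preincubated 15 min with test compounds; peptide 500 nM and SAM 20 uM then reacted for 2 h.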
# L3MBTL1 inh: qHTS Assay for the Inhibitors of L3MBTL1 | Lethal(3)malignant brain tumor-like protein 1 (Homo sapiens), Q9Y468 | AlphaScreen L3MBTL1–H3K9me1 peptide binding | Potency, µM (series often up to 57.1 µM), for inactives: top-dose activity, negative = inhibition, most hits filed as inhibitors | 230,000 tested, 0.66% active | AID 485360, 2010; note: % is set by controls: 0 for no effect and ±100 for the full control effect; nearly all actives have a fitted effect of over 60% in size
# Target sequence (Q9Y468 whole entry, looked up): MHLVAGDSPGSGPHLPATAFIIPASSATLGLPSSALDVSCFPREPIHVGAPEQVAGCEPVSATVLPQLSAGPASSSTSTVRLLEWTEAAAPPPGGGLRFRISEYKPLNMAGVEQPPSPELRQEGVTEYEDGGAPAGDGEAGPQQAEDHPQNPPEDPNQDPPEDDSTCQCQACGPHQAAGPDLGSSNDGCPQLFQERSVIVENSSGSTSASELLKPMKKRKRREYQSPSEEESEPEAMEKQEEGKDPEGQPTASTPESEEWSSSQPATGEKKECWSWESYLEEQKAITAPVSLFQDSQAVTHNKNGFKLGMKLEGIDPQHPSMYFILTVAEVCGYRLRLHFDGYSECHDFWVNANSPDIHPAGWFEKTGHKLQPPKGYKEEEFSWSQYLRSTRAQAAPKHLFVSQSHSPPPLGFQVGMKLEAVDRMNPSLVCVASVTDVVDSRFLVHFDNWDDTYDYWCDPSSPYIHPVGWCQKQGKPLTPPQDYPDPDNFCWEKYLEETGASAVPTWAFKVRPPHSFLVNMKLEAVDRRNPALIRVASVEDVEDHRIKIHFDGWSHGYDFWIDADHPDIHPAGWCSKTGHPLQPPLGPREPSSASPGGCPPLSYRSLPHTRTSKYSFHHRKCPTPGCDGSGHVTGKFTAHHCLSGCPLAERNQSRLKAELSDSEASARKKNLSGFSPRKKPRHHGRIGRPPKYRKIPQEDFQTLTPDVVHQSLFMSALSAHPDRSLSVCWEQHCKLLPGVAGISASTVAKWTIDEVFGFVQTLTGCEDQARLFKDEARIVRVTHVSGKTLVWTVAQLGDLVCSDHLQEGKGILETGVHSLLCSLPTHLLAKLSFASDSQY
#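 AlphaScreen proximity signal between nickel-chelate acceptor and streptavidin donor beads (final 10 ug/mL) reports binding of 50 nM L3MBTL1 to 75 nM biotin-H3 K9me1 peptide; complex incubated with compounds 30 min at room temperature; cefsulodin titration as control.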
# JMJD2A Tudor inh: qHTS Assay for Inhibitors of JMJD2A-Tudor Domain; Lysine-specific demethylase 4A (Homo sapiens), O75164; AlphaScreen JMJD2A-Tudor / H3K4me3 peptide binding; Potency, µM (highest dose often 114 µM), for the others: at the top dose activity change, negative = inhibition, most hits filed as inhibitors; 390,000 tested, 4.4% active; note: % is set by controls: 0 for no effect and ±100 for the full control effect; nearly all actives have a fitted effect of over 50% in size
# BAZ2B inh: qHTS Assay for Inhibitors of BAZ2B; Potency, µM (doses to about 114 µM), for inactives: at the highest dose activity change, negative = inhibition, actives largely listed as inhibitors; Bromodomain adjacent to zinc finger domain protein 2B (Homo sapiens), Q9UIF8; 360,000 tested, 4.4% active; AlphaScreen BAZ2B-H3K14Ac peptide displacement; note: % is set by controls: 0 for no effect and ±100 for the full control effect; nearly all actives have a fitted effect of over 60% in size
#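 BAZ2B 50 nM plus b-H3(5-23)K14Ac 50 nM, PBS pH 7.4/0.01% Tween-20, 30 min RT; compound added (max 110 uM), 30 min RT; streptavidin donor/Ni-chelate acceptor beads 10 ug/mL final, 20 min dark; AlphaScreen read.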
# HP1b binding inh: HTS for Inhibitors of HP1-beta Chromodomain Interactions with Methylated Histone Tails; AID 540317, 2011; AlphaScreen HP1-beta / biotin-H3K9me3 peptide binding; Potency, µM (highest dose often 114 µM), for inactives: top-dose activity change, negative = inhibition, hits mostly inhibitors; 390,000 tested, 0.56% active; Chromobox protein homolog 1 (Homo sapiens), P83916; note: nearly all actives have a fitted effect of over 70% in size
#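 AlphaScreen: HP1-beta (50 nM) preformed 30 min with biotin-H3(1-18)K9me3 peptide (50 nM) in PBS pH 7.4, 0.01% Tween-20. Compound added for 30 min at RT, then streptavidin donor/nickel chelate acceptor beads (10 ug/mL) for 30 min.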
# Starred values were filed as active, the others as inactive; ? = inconclusive; / = no result shown; [ ] = remark or other dose. Calls come from the whole dose curve; as a rule, active = well fitted curve in the direction sought with a large enough effect; inconclusive = small, poorly fitted or top-dose-only effect, or another doubt; inactive = no such curve, though single readings can be large; an effect the other way counts as inactive or inconclusive. Potency is the fitted concentration of half-maximal effect.
SMILES,Sfp inh,G9a inh,L3MBTL1 inh,JMJD2A Tudor inh,BAZ2B inh,HP1b binding inh
COc1ccc(COC(=O)N/N=C2/C[C@@H](O)[C@@H](O)[C@@H]3[C@@H]4C(=O)N(c5cccc(Oc6ccccc6)c5)C(=O)[C@H]4CC[C@H]23)cc1,-5%,/,/,/,/,/
O=C(O)c1cccc(Cn2c(Cl)c(/C=N/NC(=O)c3cc4ccccc4cc3O)sc2=O)c1,?,10µM*,35µM*,79µM*,25µM*,?
Cc1ccccc1OC(=O)CSc1nnc(-c2cccs2)o1,/,?,/,5%,-15%,44%
COc1ccc(CNC(=O)c2ccc(-c3nc(CSc4ccccc4)c(C)o3)cc2)cc1,/,-26%[59 µM],/,?,-7%,7%
O=C(O)C1Cc2ccccc2CN1C(=O)COc1ccc(Br)cc1 (stereo unspecified),13%,50µM*,/,?,/,6%
CC(O)c1nc2ccccc2n1CC(=O)Nc1ccc2c(c1)OCCO2 (stereo unspecified),13%,-1%,?,-23%,-30%,29%
COc1ccc(N2CCN(C(=O)COc3ccc(Cl)cc3Cl)CC2)cc1,5%,6.3µM*,/,?,?,-16%
COCCn1c(SCC(=O)Nc2cccc(S(N)(=O)=O)c2)nc2cc(Cl)ccc2c1=O,0%,3%,9%,20µM*,-3%,-17%
COc1ccc(S(=O)(=O)Oc2ccccc2C(N)=O)cc1,/,-1%,6%,-3%,6%,24%
Clc1ccc(C=NN2CCCCCC2)cc1,/,/,/,35µM*,/,-33%
Cc1ccc(NCc2n[nH]c(=S)n2-c2cccc(Cl)c2)cc1,17%,?,/,?,-38%,-5%
CC(=O)SC1CC2=CC(=O)CC[C@]2(C)C2CC[C@@]3(C)C(CC[C@@]34CCC(=O)O4)C12 (stereo partly specified),/,27%[59 µM],/,/,/,/
Cc1cccc(NC(=O)Cn2c(O)c(N=NC(=O)c3ccccc3O)c3ccccc32)c1,?,-6%[59 µM],-2%,?,79µM*,22%
CC(C)(C)c1ccc(NC(=O)c2ccccc2)c([N+](=O)[O-])c1,-15%,?,/,50µM*,?,?
O=C(CCC(=O)N1CCN(c2ccc(O)cc2)CC1)c1cccs1,25µM*,13µM*,?,-11%,-29%,-18%
CCc1nc(SCC(=O)NC2CCCC2)c2c(=O)n(C)c(=O)n(C)c2n1,1%,37%,/,-10%,-3%,17%
CCOC(=O)C1=C(C)N=C2c3ccccc3C(=O)C2C1c1ccc(Cl)cc1 (stereo unspecified),20%,40µM*,?,40µM*,13µM*,?
COc1ccc(Cn2c(=O)c3oc4ccccc4c3n(Cc3ccc(Cl)cc3)c2=O)cc1,/,2%[59 µM],/,-1%,-32%,49%
Cc1noc(C)c1S(=O)(=O)Nc1ccccc1Oc1ccccc1,1%,/,10%,-5%,13%,27%
Cc1ccc(N2CCN(C(=O)c3ccccc3NC(=O)c3ccccc3C(=O)O)CC2)cc1,15%,56µM*,-6%,-20%,-36%,24%
O=C(C[n+]1ccc(CCSc2ccc(F)cc2)cc1)c1ccccc1,50µM*,22µM*,-22%,?,5%,45µM*
NC(=O)c1sc2nc(N3CCOCC3)c3c(c2c1N)CCCC3,45µM*,71µM*,/,?,?,-7%
CCN1CCN(c2ccc(NC(=O)c3cc(S(=O)(=O)N4CCCC4)ccc3Cl)cc2)CC1,/,?,-10%,?,-34%,7%
CN(C)c1ccc(C(CNC(=O)c2cccc(C(F)(F)F)c2)N2CCCC2)cc1 (stereo unspecified),/,-39%[59 µM],/,?,?,-12%
O=C(Oc1ccc(Br)cc1C(=S)N1CCCC1)c1ccccc1F,45µM*,8.9µM*,-2%,-12%,-8%,-17%
SMILES,Sfp inh,G9a inh,L3MBTL1 inh,JMJD2A Tudor inh,BAZ2B inh,HP1b binding inh
O=c1c(-c2ccc([N+](=O)[O-])cc2)coc2c(O)c(O)ccc12,1%,8.9µM*,/,-36%,40µM*,2%
CCOc1ccc(C(=O)Nc2cc(-c3nc4ccccc4[nH]3)ccc2Cl)cc1[N+](=O)[O-],?,?,-2%,79µM*,-11%,0%
CCOC(=O)C1=C(O)C(=O)NC(c2ccccc2)=C(OCC)C1,-2%,45µM*,-7%,-20%,-37%,17%
CCOc1cc(C(=S)N2CCCC2)ccc1O,35µM*,/,2%,-6%,8%,?
COc1cc2c(cc1NC(=O)c1cccc(S(=O)(=O)N(C)C)c1)oc1ccccc12,-10%,15%[59 µM],4%,-19%,6%,23%
CCCN(C(=O)Cc1nc(N)n[nH]1)C1(C(=O)Nc2c(C)cccc2C)CCCCC1,13%,-4%[12.7 µM],1%[11.4 µM],-35%,79µM*,43%
COc1ccc(NC(=O)c2ccc3c(c2)NC(=O)CS3)cc1S(=O)(=O)Nc1ccc(Br)cc1,18µM*,/,-3%,-21%,-30%,-10%
O=c1[nH]c(CN2CCCC2)nc2sc3c(c12)CCC3,-1%,40µM*,9%,?,?,8%
O=C(O)c1ccc2c(c1)C(=O)N(CCc1ccc(O)cc1)C2=O,18%,9%[12.7 µM],11%,-2%,0%,/
O=C1C2Cc3c([nH]c4ccccc34)C(c3ccccc3)N2C(=O)C2Cc3c([nH]c4ccccc34)C(c3ccccc3)N12 (stereo unspecified),-6%,/,/,/,/,/
